The values that follow come from PubChem BioAssay (NCATS).

Results filed as inconclusive are left out. Entries that show only a call come without a potency. The source made the active and inactive calls. Unless noted, the call rests on the fitted dose curve; in most records, active means well fitted curve in the direction sought with a large enough effect; inconclusive means small, poorly fitted or top-dose-only effect, or another doubt; inactive means no such curve, though single readings can be large; an effect the other way counts as inactive or inconclusive.

Assay [1] has as its target Muscarinic acetylcholine receptor M1 (Rattus norvegicus) (UniProt P08482). Kind of assay: qHTS Assay for Antagonists of Acetylcholine Muscarinic M1 Receptor: Kinetic Measurement of Intracellular Calcium Response (AID 943). Further: nearly all actives have a fitted effect of over 75% in size. Further: potency means the concentration at half of the fitted maximal effect. In a few lines:
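Read-out: peak over basal Fluo-4 fluorescence, kinetic at 1 Hz for 4 min after EC80 carbachol (100 nM final). Rat M1-CHO cells, dye loaded 1 h at 37C, compound added 10 min before agonist.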
In general terms: qHTS replaces the single test concentration by a dilution series.

Assay [2] deals with Pyruvate kinase (Leishmania mexicana) (UniProt Q27686). Kind of assay: qHTS Validation Assay for Inhibitors of Leishmania Mexicana Pyruvate Kinase (AID 945). In a few lines:
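Purified LmPYK (E451W mutant, 0.2 nM) was incubated 1 h at room temperature with 0.5 mM PEP and 0.1 mM ADP in 50 mM imidazole pH 7.2, 50 mM KCl, 7 mM MgCl2; ATP formed was read by PKLight luminescence, normalized to DMSO wells.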

The target in assay [3] is Pyruvate kinase PKM (Homo sapiens) (UniProt P14618). The assay can be described thus: qHTS Assay for Activators of Human Muscle Pyruvate Kinase (AID 954; active means well fitted curve in the direction sought with a large enough effect, not every such curve was filed as active). In a few lines:
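A coupled luminescent readout tracked ATP made from ADP by purified PKM2. Final conditions included 0.1 nM enzyme, PEP and ADP at 0.5 and 0.1 mM, pH 7.2 imidazole buffer with BSA, and a one-hour room-temperature reaction.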

The target of assay [4] is Muscarinic acetylcholine receptor M1 (Rattus norvegicus) (UniProt P08482). The assay can be described thus: qHTS Assay for Antagonists of Acetylcholine Muscarinic M1 Receptor: Measurement of IP-One Response (AID 944). Further: nearly all actives have a fitted effect of over 75% in size. Further: potency means the concentration at half of the fitted maximal effect. Put shortly:
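Read-out: HTRF competition between d2-IP1 and Eu-cryptate anti-IP1 antibody, emission 620 and 665 nm. Stimulus was carbachol, EC80 (200 nM), for 30 min in M1-CHO cells (rat receptor), after 10 min compound pre-treatment.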

A short description of assay [5]: Confirmation and Secondary Assay for Modulators of Hemoglobin Beta Chain Splicing at IVS2 705 locus (AID 930).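 Further: HeLa cells stably expressing the EGFP-705 splicing reporter; series mostly up to about 46 µM.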 Put shortly: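 Restored EGFP fluorescence after 2-day compound exposure reports splicing correction in IVS2-705 EGFP reporter HeLa cells; positive control was 500 nM splice-blocking PNA oligo. Signal measured as well total peak GFP intensity (488 nm excitation).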

Assay [6] is described as follows: qHTS Assay for Identification of Small Molecule Agonists for Thrombopoietin (TPO) Signaling Pathway (AID 917). Put shortly:
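Luciferase reporter (Glycoprotein IIb promoter) in IL-3-deprived Ba/F3 cells carrying human TPO receptor; compounds co-added with 26 pM TPO, incubated 24 h, 37 C. Steadylite luminescence measured after 10 min.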

Chain of Pyruvate kinase (Leishmania mexicana) (Q27686 2-499 E452W): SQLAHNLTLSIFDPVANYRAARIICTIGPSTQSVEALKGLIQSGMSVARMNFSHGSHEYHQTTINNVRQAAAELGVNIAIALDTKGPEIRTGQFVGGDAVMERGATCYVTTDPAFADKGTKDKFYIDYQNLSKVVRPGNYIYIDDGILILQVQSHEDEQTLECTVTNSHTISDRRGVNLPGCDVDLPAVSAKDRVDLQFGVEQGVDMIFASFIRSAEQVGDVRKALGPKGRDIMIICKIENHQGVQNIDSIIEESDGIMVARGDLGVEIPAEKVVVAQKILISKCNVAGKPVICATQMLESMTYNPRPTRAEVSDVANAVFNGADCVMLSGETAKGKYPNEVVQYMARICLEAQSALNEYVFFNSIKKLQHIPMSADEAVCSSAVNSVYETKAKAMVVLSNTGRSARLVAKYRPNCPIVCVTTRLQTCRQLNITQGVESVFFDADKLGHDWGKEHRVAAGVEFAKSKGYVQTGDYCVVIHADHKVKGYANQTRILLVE
Chain of Muscarinic acetylcholine receptor M1 (Rattus norvegicus) (P08482 whole entry, looked up): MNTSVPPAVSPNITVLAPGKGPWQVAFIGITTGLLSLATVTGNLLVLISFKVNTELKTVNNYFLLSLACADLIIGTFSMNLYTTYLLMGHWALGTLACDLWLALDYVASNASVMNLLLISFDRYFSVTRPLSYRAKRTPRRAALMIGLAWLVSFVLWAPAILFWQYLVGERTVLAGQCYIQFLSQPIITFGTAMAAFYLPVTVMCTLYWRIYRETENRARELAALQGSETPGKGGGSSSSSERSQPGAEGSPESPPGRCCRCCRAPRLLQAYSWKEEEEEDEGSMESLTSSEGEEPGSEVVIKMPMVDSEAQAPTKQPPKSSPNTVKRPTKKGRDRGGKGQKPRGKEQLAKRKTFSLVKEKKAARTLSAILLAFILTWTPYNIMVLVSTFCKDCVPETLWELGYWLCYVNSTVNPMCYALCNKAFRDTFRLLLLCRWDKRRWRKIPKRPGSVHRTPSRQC
Chain of Pyruvate kinase PKM (Homo sapiens) (P14618 whole entry, looked up): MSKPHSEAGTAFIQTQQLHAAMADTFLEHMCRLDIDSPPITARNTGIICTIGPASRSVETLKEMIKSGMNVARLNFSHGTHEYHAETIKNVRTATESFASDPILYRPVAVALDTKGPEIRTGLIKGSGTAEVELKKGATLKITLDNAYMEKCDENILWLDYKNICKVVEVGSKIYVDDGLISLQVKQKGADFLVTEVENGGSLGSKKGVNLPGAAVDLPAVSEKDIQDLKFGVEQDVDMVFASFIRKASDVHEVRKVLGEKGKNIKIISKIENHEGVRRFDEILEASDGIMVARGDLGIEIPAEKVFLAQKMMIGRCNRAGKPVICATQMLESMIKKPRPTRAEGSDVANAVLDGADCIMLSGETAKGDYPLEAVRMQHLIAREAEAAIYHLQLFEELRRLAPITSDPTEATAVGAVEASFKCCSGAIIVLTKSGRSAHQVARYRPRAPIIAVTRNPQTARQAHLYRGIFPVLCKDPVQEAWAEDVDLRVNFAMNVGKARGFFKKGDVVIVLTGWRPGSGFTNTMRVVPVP

With `NCCNS(=O)(=O)c1cccc2c(Cl)cccc12`, the Potency entry in assay [1] and in assay [2] was “inactive” throughout. Further, the result in assay [3] was inactive.

For the compound `Nc1ncnc2c1ncn2C1CCCC1`, the Potency entry in assay [1] and in assay [2] was “inactive” each time. Further, the result in assay [3] was inactive.

In the case of `S=C(S)N1CCCC1`, the Potency entry in assay [4] and in assay [2] was “inactive” throughout. For the same compound, in assay [3], the compound was called inactive.

Turning to `NC1CONC1=O` (stereo not drawn), in assay [5], the call was inactive.

Consider `CCN(CC)CCCCCCCCOC(=O)c1cc(OC)c(OC)c(OC)c1`, for which the Potency in assay [1] and in assay [4] was 2820 nM (active) throughout. The Potency entry in assay [2] was “inactive”. Besides, in assay [3], the result was inactive.

For `CC[C@@H]1Cc2cc(O)ccc2C2=C1c1ccc(O)cc1C[C@H]2CC`, the Potency in assay [1] is 12600 nM (active). Also, in assay [3], the call was inactive.

Regarding `Nn1nnc2ccccc21`, the Potency result in assay [2] is “inactive”. Also, the compound was called inactive in assay [3].

With `CCCCCCCC/C=C\CCCCCCCC(=O)NCCc1ccc(O)c(O)c1`, the Potency result in assay [1], in assay [4] and in assay [2] was “inactive” in each case. Besides, the call in assay [3] was inactive.

As to `O=c1oc(Cl)c(Cl)c2ccccc12`, the Potency result in assay [1] and in assay [2] was “inactive” each time. For the same compound, the outcome in assay [3] was inactive.

Take `Nc1ncnc2c1c(-c1ccc(Oc3ccccc3)cc1)cn2C1CCCC1`: the Potency entry in assay [2] is “inactive”. For the same compound, the call in assay [3] was inactive.

For `N#C/C(=C\c1ccc(O)c(O)c1)C(=O)NCCc1ccccc1`, the Potency result in assay [1] and in assay [2] was “inactive” each time. The compound was called inactive in assay [3].

For `COc1cc(CC(=O)O)ccc1O`, the Potency entry in assay [6] and in assay [2] was “inactive” throughout. For the same compound, the result in assay [3] was inactive.

On to `O=C(O)Cc1ccc(O)c(O)c1`, for which the Potency result in assay [1] and in assay [2] was “inactive” each time. For the same compound, in assay [3], the outcome was inactive.

For `c1ccc(C2CN3CCSC3=N2)cc1` (stereo not drawn), the result in assay [5] was inactive.

Regarding `CN(C)CCC(c1ccc(Br)cc1)c1ccccn1` (stereo not drawn), in assay [5], the compound was called inactive.

Regarding `Cc1cccc(C(=O)NCN2CCN(c3ccccc3C#N)CC2)c1`, in assay [1], the Potency result is “inactive”. In addition, in assay [3], the outcome was inactive.

Consider `O=c1ccc2c(OCCCCc3ccccc3)c3ccoc3cc2o1`, for which the Potency result in assay [6] and in assay [2] was “inactive” in each case. Besides, the compound was called inactive in assay [3].
